Test results: PubChem BioAssay AID588689 (Southern Research Specialized Biocontainment Screening …, 2011)
About 1,000 (0.29%) of roughly 340,000 compounds were called active. Rule as the data show it: inconclusive = inhibition above about 29% without an active follow-up result; inactive = below that. Only a sample is shown. Measured potencies and affinities stand elsewhere.

Molecular target: Genome polyprotein (Dengue virus type 2 (strain 16681-PDK53)) (UniProt P29991)
Experiment: Dengue-2 NS5 methyltransferase inhibitors, primary screen, biochemical, confirmation dose response (AID 588689)
Settings: Dengue-2 NS5 methyltransferase capping enzyme assay, at 25 µM, stronger effect = higher value
[1] = measured here: pilot screen replicate inhibition

Genome polyprotein (Dengue virus type 2 (strain 16681-PDK53)), sequence (P29991 whole entry, looked up): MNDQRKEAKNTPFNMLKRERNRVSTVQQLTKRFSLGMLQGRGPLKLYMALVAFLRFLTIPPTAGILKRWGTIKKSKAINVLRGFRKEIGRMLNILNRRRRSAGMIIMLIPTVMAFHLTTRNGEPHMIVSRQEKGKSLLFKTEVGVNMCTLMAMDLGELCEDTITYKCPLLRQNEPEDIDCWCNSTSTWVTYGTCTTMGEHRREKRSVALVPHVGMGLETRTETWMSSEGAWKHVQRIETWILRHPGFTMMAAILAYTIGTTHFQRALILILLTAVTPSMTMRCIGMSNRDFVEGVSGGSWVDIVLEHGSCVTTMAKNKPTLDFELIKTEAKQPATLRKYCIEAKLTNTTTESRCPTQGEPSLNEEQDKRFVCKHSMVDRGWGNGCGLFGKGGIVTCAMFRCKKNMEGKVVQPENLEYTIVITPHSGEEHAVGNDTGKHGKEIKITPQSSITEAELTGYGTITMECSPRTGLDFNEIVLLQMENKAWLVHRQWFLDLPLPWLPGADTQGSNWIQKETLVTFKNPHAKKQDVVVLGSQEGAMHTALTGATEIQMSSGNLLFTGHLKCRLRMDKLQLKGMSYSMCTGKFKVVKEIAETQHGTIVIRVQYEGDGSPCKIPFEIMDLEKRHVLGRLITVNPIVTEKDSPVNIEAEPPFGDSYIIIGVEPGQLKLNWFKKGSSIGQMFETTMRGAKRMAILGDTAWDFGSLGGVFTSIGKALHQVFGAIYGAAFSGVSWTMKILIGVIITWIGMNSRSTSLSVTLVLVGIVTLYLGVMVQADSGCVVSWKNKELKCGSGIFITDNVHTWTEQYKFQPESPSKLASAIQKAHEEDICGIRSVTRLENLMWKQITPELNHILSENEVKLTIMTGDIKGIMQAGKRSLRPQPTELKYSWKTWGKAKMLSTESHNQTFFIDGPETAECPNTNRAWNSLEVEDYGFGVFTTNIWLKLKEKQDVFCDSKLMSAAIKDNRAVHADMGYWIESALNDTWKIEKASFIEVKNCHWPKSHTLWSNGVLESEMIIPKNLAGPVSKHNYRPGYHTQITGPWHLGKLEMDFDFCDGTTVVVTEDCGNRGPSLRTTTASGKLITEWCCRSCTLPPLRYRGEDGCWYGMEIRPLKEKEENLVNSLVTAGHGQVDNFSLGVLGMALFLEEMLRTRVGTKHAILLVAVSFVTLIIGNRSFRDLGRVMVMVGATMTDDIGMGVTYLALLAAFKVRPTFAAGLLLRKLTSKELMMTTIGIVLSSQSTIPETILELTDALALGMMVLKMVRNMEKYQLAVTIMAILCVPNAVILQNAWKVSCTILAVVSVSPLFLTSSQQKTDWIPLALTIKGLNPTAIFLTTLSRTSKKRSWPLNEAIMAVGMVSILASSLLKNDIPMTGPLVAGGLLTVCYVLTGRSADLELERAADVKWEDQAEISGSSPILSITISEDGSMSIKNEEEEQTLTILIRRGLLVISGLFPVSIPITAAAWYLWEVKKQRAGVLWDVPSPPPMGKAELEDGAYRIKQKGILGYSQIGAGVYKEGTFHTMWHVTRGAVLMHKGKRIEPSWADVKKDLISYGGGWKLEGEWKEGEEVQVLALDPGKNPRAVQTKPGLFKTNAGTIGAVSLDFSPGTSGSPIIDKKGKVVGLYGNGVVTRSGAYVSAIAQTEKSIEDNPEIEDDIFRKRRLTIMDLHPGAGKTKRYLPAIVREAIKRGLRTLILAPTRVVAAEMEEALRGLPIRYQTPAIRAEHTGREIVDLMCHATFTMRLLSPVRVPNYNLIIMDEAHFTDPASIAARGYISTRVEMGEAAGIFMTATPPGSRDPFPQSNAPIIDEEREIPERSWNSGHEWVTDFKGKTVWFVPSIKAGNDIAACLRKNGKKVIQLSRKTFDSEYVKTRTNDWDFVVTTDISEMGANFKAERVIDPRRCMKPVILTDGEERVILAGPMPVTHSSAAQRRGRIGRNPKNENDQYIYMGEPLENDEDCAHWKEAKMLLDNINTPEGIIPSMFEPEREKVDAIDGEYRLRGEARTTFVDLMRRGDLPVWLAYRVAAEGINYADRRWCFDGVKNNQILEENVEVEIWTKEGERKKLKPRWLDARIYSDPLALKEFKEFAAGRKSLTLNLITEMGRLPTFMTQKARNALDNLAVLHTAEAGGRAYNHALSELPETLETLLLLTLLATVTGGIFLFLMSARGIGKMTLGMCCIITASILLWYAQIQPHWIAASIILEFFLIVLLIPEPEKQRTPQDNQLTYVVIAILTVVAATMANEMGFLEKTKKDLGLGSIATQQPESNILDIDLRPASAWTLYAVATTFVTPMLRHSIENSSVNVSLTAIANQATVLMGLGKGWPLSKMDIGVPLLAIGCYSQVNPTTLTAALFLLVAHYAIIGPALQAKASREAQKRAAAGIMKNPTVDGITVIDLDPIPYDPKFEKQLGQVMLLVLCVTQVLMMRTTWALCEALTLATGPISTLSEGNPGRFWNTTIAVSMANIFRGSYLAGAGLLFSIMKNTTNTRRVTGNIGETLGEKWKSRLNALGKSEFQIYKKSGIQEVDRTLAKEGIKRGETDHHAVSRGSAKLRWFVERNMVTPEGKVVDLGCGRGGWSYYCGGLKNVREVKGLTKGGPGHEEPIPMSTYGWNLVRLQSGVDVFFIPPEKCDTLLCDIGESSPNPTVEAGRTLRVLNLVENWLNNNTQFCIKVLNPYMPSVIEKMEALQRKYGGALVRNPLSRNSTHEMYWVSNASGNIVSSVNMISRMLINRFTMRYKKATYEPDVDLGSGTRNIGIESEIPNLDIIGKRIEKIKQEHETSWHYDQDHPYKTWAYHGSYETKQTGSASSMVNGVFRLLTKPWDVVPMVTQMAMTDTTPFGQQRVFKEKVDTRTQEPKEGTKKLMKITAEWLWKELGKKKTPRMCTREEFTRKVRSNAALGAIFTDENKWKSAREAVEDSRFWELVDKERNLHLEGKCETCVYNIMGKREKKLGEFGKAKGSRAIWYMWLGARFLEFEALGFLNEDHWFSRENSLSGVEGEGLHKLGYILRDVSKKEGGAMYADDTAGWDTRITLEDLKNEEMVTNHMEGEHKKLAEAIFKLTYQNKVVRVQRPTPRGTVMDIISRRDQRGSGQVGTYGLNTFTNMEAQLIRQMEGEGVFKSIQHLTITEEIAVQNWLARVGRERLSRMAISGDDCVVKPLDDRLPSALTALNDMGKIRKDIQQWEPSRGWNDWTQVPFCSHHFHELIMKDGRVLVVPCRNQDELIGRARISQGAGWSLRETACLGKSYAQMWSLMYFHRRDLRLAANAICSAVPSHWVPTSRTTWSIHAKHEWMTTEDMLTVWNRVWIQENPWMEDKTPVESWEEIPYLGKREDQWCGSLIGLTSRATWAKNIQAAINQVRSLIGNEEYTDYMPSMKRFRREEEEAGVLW

| SMILES | inhibition | inhibition [1] [%] |
| --- | --- | --- |
| CC(=O)c1ccc(C(=O)N(C)C2CCCN(Cc3ccccc3F)C2)s1 (stereo not drawn) | -12.1% (inactive) | – |
| Cc1ccc(S(=O)(=O)Nc2nc(-c3ccccc3)cs2)cc1 | 23% (inactive) | – |
| Cc1ccc(S(=O)(=O)Nc2ccccc2C(=O)Nc2nc(-c3ccc(F)cc3)cs2)cc1 | 0.64% (inactive) | – |
| O=S(=O)(Nc1nc(-c2ccccc2)cs1)c1cccc(C(F)(F)F)c1 | 19.9% (inactive) | – |
| COc1ccc(-c2csc(NS(=O)(=O)c3ccc([N+](=O)[O-])cc3)n2)cc1 | 19.5% (inactive) | – |
| COc1ccc(S(=O)(=O)N2CCCC2C(=O)NCc2cccs2)cc1 (stereo not drawn) | -17.2% (inactive) | – |
| CCOc1ccc(S(=O)(=O)N2CCCCC2)c2ccccc12 | -5.6% (inactive) | – |
| CCc1cccc(C)c1NC(=O)CSc1nc2ccccc2n1CC(=O)N(C)C | -2.07% (inactive) | – |
| O=C(O)COc1ccccc1/C=N/NC(=O)c1cc(-c2ccccc2)nc2ccccc12 | 7.47% (inactive) | – |
| O=C(O)COc1ccccc1/C=N/NC(=O)c1cc(-c2ccc(F)cc2)nc2ccccc12 | 1.48% (inactive) | – |
| CCN(CC)S(=O)(=O)c1ccc(N/N=C/c2ccccc2OCC(=O)O)c([N+](=O)[O-])c1 | 13.7% (inactive) | – |
| COc1ccc(NS(=O)(=O)c2cc([N+](=O)[O-])ccc2NN=Cc2ccccc2OCC(=O)O)cc1 | -8.26% (inactive) | – |
| O=C(O)COc1ccccc1C=NNc1ccc([N+](=O)[O-])cc1S(=O)(=O)Nc1ccc(Cl)cc1 | 35% (inactive) | – |
| COc1ccccc1NS(=O)(=O)c1cccc(C(=O)N/N=C/c2ccccc2OCC(=O)O)c1 | -8.38% (inactive) | – |
| O=C(O)COc1ccccc1/C=N/Nc1ccc(S(=O)(=O)N2CCOCC2)cc1[N+](=O)[O-] | 6.86% (inactive) | – |
| Cc1ccc(NS(=O)(=O)c2ccc(N/N=C/c3ccncc3)c([N+](=O)[O-])c2)c(C)c1 | 2.21% (inactive) | – |
| CNC(=O)N(O)C1N(/N=C/c2ccc(C)cc2)C(=S)SC1(C)C (stereo not drawn) | -3.93% (inactive) | – |
| O=C(CCOc1ccccc1)NNC(=O)c1ccccc1 | -4.63% (inactive) | – |
| Cc1ccc(C)c(C(=O)CCC(=O)Nc2cccnc2)c1 | -3.23% (inactive) | – |
| CC1=C(C#N)C(=O)NC1(C)O (stereo not drawn) | 5.14% (inactive) | – |
| COc1ccc(N(CC(=O)N2CCN(Cc3ccccc3)CC2)S(=O)(=O)c2ccccc2)cc1 | -5.2% (inactive) | – |
| O=C(c1cccs1)N(Cc1ccco1)C1CCS(=O)(=O)C1 (stereo not drawn) | -4.01% (inactive) | – |
| O=C(Nc1ccccc1)c1ccccc1NC(=O)[C@H]1CCCC[C@H]1C(=O)O | -3.92% (inactive) | -1.53 |

| SMILES | inhibition | inhibition [1] [%] |
| --- | --- | --- |
| CCC(C)Sc1cc(-c2nc3ccc(Cl)cn3c2NC2CCCCC2)ccc1OC (stereo not drawn) | -12.6% (inactive) | – |
| Cc1cc(OC(C)C(=O)NC2CCN(Cc3ccccc3)CC2)c2c(C)cc(=O)oc2c1 (stereo not drawn) | -2.72% (inactive) | – |
| CCCCOC(=O)C1=C(C)NC(=O)NC1c1ccc(OC)cc1 (stereo not drawn) | -0.39% (inactive) | – |
| Cn1cc(C(=O)Nc2ccc(F)c(F)c2)cn1 | 0% (inactive) | – |
| COCC(=O)Nc1ccc(N2CCCC2)c(S(=O)(=O)Nc2ccccc2OC)c1 | -9.92% (inactive) | – |
| COc1ccc(N(CC(=O)NCCc2ccc(Cl)cc2)S(=O)(=O)c2c(C)[nH]c(=O)[nH]c2=O)cc1 | -3.87% (inactive) | – |
| C=CC[C@@H](CC(=O)N[C@@H](CO)Cc1ccccc1)C(=O)NC[C@@H](OC(=O)[C@@H](CC=C)Cc1ccc(F)cc1)c1ccccc1 | -8.18% (inactive) | – |
| CO/N=C(/C)CCS(=O)(=O)c1ccccc1 | -0.73% (inactive) | – |
| CC(C(=O)Nc1nncs1)N1C(=O)C2C3C=CC(C3)C2C1=O (stereo not drawn) | -5.41% (inactive) | – |
| CCN(CC(=O)NCc1cccs1)C(=O)CCC(=O)c1ccc(C)cc1 | -8.12% (inactive) | – |
| NC(=O)C1CCN(C(=O)CN(C2CCCCC2)S(=O)(=O)c2ccc(F)cc2)CC1 | -9.49% (inactive) | – |
| CCN(CC)S(=O)(=O)c1ccc2c(c1)N(CC(=O)N1CCC(C(N)=O)CC1)C(=O)CO2 | -6.21% (inactive) | – |
| O=S(=O)(c1ccc2ccccc2c1)N1CCN(S(=O)(=O)c2c(F)cccc2F)CC1 | 1.65% (inactive) | – |
| COc1cc(O)c(NC(C)=O)c2nonc12 | 15% (inactive) | – |
| CCOc1cc(Cl)c(NC(C)=O)cc1OCC | -5.19% (inactive) | – |
| CC(C)(C)OC(=O)N1CCN(C(=O)c2[nH]cnc2C(=O)Nc2cccc(Cl)c2)CC1 | -10.3% (inactive) | – |
| O=CN1CCN(C(=S)NC(=O)c2ccc(Cl)cc2)CC1 | -3.86% (inactive) | – |
| C=CCN1C(=O)/C(=C\c2cccs2)C(C(=O)OC)=C1C | -4.71% (inactive) | – |
| CC(C)CN1C(=O)/C(=C/c2cccs2)NC1=S | 4.84% (inactive) | – |
| COC(=O)C1=C(C)NC(=O)/C1=C\c1cccs1 | 2.73% (inactive) | – |
| O=C1NN(c2ccc(F)cc2)C(=O)/C1=C/c1cccs1 | 8.53% (inactive) | – |
| COc1ccc(NS(=O)(=O)c2cccc(C(=O)NCC3(N(C)C)CCCCC3)c2)cc1 | -10.1% (inactive) | – |
| COCCNC(=O)c1ccc2c(=O)n(Cc3ccco3)c(SCC(=O)Nc3ccc(OC)cc3OC)nc2c1 | -3.55% (inactive) | – |

| SMILES | inhibition | inhibition [1] [%] |
| --- | --- | --- |
| COc1ccccc1N1CCN(S(=O)(=O)c2ccc3nc(-c4ccccc4)[nH]c3c2)CC1 | 1.09% (inactive) | – |
| O=c1c2c(nc3cc(-c4cccc(Cl)c4)[nH]n13)CCCC2 | 1.45% (inactive) | – |
| O=C(CSc1nc2c(c(=O)[nH]1)CCC2)Nc1cccc(Cl)c1 | -8.06% (inactive) | – |
| O=C(NN=C1CCCC1)C(=O)Nc1cccc(C(F)(F)F)c1 | -3.35% (inactive) | – |
| O=C(O)CSc1c2c(nc3cc(C(=O)Nc4cccc(C(F)(F)F)c4)ccc13)CCC2 | 2.95% (inactive) | – |
| Cc1ccc(S(=O)(=O)/N=C(\Nc2cccc(C)c2)Nc2nc(C)cc(C)n2)cc1 | -1.83% (inactive) | – |
| N#Cc1c(Nc2ccccc2)sc(C(=O)C2CC2)c1N | -8.93% (inactive) | – |
| CCN(CC)CCNC(C(=O)Nc1ccc([N+](=O)[O-])cc1Br)c1ccccc1 (stereo not drawn) | 3.24% (inactive) | – |
| Cc1cccc(N=Nc2cnc(N)s2)c1 | 0.79% (inactive) | – |
| COc1cc(C(=O)O)ccc1Cl | -1.59% (inactive) | – |
| CC(Oc1ccc2c(-c3ccccc3)cc(=O)oc2c1)C(=O)NCCCn1ccnc1 (stereo not drawn) | 2.17% (inactive) | – |
| CCC(=O)NC1=C(Nc2ccc(N)cc2)C(=O)c2ccccc2C1=O | 7.83% (inactive) | – |
| CC(C)NC1=C(Cl)C(=O)c2ccccc2C1=O | -0.68% (inactive) | – |
| CCC(=O)Nc1c(C)cc(C)cc1Cl | -1.67% (inactive) | – |
| CCCC(=O)Nc1ccccc1NC(=O)CCC | 0% (inactive) | – |
| O=C(NCCc1ccccc1)c1nc(CS(=O)(=O)c2ccc(Cl)cc2)no1 | -1.81% (inactive) | – |
| CCCCCC1CC(CC(=O)NC(=S)Nc2ccccc2Cl)C(=O)O1 (stereo not drawn) | -4.68% (inactive) | – |
| Nc1c(C(=O)O)ccc2c1C(=O)c1ccccc1C2=O | 24.7% (inactive) | – |
| CN(C)S(=O)(=O)c1cccc2c1C(=O)c1ccccc1C2=O | -1.92% (inactive) | – |
| CC1(Cc2cn(CCC#N)c3ccccc23)OCCO1 | 6.35% (inactive) | – |
| C/[N+]([O-])=C\C1C(=O)CC(C)(C)CC1=O | -2.92% (inactive) | – |
| CC1(C)CC(=O)C(C(c2cccc([N+](=O)[O-])c2)C2C(=O)CC(C)(C)CC2=O)C(=O)C1 | 0% (inactive) | – |
| CCOC(=O)c1cc(CC)sc1/N=C/C1C(=O)CC(C)(C)CC1=O | -17.9% (inactive) | – |

| SMILES | inhibition | inhibition [1] [%] |
| --- | --- | --- |
| CC1(C)CC(=O)C(C(=O)Cc2ccccc2[N+](=O)[O-])C(=O)C1 | -1.48% (inactive) | – |
| Cc1ccc2nc(SCn3nnc4ccccc4c3=O)[nH]c2c1 | -4.53% (inactive) | – |
| COc1ccc(OCCCC(=O)ON=C(N)c2ccccc2Cl)cc1 | 1.1% (inactive) | – |
| CN(CCc1ccccc1)C(=O)c1ccc(NC(=O)Cc2ccc(NC(=O)C3CCCN(C(=O)C4CCC4)C3)cc2)cc1 (stereo not drawn) | 0% (inactive) | 0.92 |
| COC(=O)c1ccc(NC(=O)CSc2nnc(COc3c(C)cccc3C)o2)cc1 | -9.55% (inactive) | – |
| CC1CC(=O)c2cc(-c3ccccc3)oc2C1 (stereo not drawn) | 5.14% (inactive) | – |
| CC1CCC(O)(C(C(=O)O)c2ccccc2)CC1 (stereo not drawn) | -8.55% (inactive) | – |
| COc1cc(NC(=O)CSc2ccc(-c3ccccn3)nn2)cc(OC)c1 | 0% (inactive) | – |
| O=C(NNC1CC(=O)N(c2cccc(Cl)c2)C1=O)c1cccs1 (stereo not drawn) | 3.87% (inactive) | – |
| O=C1CSC(=Nc2ccc(O)cc2)N1 | -4.89% (inactive) | – |
| O=C1CSC(=Nc2ccc(O)cc2)N1c1ccc(O)cc1 | -5.52% (inactive) | – |
| CN(C(=O)CC1C(=O)NCCN1Cc1ccccc1C(F)(F)F)C1CCOCC1 (stereo not drawn) | 0.91% (inactive) | – |
| O=C(NCCCN1CCCC1)C1CCN(C(=O)c2cc3sccc3n2Cc2ccc(F)cc2)CC1 | -2.07% (inactive) | – |
| CC(/C=C/c1ccco1)=N\NC(=O)COc1ccc(C)c(C)c1 | -10.9% (inactive) | – |
| CC(=O)Nc1ccc(/C(N=Nc2ccccc2)=N/N=C(N)N)cc1 | 7.72% (inactive) | – |
| O=C(O)c1cccc(N/N=C(\N=Nc2ccccc2)c2ccccc2)c1 | 12.7% (inactive) | – |
| CCCCn1c(SCC2CCCO2)nc2cc(S(N)(=O)=O)ccc21 (stereo not drawn) | -11.1% (inactive) | – |
| CC1CCN(S(=O)(=O)c2ccc(C(=O)Nc3nnc(C4CC4)o3)cc2)CC1 | -8.7% (inactive) | – |
| COc1cc(NC(=O)CN2CC(c3ccccc3)CC2=O)cc(OC)c1 (stereo not drawn) | 0.73% (inactive) | – |
| CCn1cc(Br)c(C(=O)N2CCN(c3ccccc3)CC2)n1 | -5.15% (inactive) | – |
| N#CC(=C1C=C(Br)C(=NO)C=C1Cl)c1cccc2ccccc12 | 24.1% (inactive) | – |
| COc1ccc(C(C#N)=C2C=C(Cl)C(=NO)C=C2Cl)cc1 | 27.6% (inactive) | – |
